# From PubChem BioAssay AID651791 (National Center for Advancing Translational Sciences (NCATS), 2012)
# Records with an inconclusive call do not appear. Calls of active or inactive are those of the source. Calls come from the whole dose curve; as a rule, active = well fitted inhibition curve with a large enough effect; inconclusive = small, poorly fitted or top-dose-only effect; inactive = no such curve, though single readings can be large or run the other way.
# Experiment: InCell qHTS Assay for Inhibitors of the mTORC1 Signaling Pathway in MEF (Tsc2-/-, p53-/-) Cells: Hit Validation;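 note: phospho-S6 Ser235/236 signal normalized to propidium iodide cell count per well; nearly all actives have a fitted effect of over 75% in size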
# Settings: phospho-rpS6 immunofluorescence, 24 h; activity change, negative = inhibition: at 38.3 µM (top of the series)
# Potency is the fitted concentration of half-maximal effect.
SMILES,"activity change, negative = inhibition [%]",Potency
CCc1ccccc1NC(=O)CSCc1cnn(-c2ccccc2)c1-n1cccc1,-100,–
Cc1cccn2c(Nc3ccccc3)c(-c3cccs3)nc12,-100,–
COc1ccc(NC(=O)c2c(NC(=O)COc3ccccc3)sc3c2CCC(C)C3)cc1 (configuration not stated),-100,–
Cc1cccc(C(=O)Nc2c3c(nn2-c2ccc(Cl)cc2)CS(=O)(=O)C3)c1,-100,–
O=C(/C=C/c1ccco1)Nc1ccc(Cl)c(-c2nc3cc(Cl)ccc3o2)c1,-100,–
CC(C)(C)c1ccc(S(=O)(=O)N2CCC(c3ccncc3)CC2)cc1,-29.8,–
O=C(Nc1ccccc1)N(Cc1cccc(Cl)c1)c1ccccn1,-100,–
Cc1ccc(C)c(NC(=O)Nc2cc3c(cc2N2CCCCC2)n(C)c(=O)n3C)c1,-100,–
CC1=C(C(=O)OC2CCCC2)C(c2ccccc2Cl)CC(=O)N1 (configuration not stated),-100,–
COc1ccc(C(=O)N2CCN(C(=O)COc3ccc(Br)cc3)CC2)cc1OC,-100,–
Cc1ccc(C)c(CN2C(=O)C(=O)c3ccccc32)c1,-100,–
COCc1oc2ccc(NS(=O)(=O)c3ccc(C)cc3)cc2c1C(=O)OC,-6.75,–
CCOc1ccc(-c2cnc(NCc3ccc(C(F)(F)F)cc3)n2C)cc1,-100,–
CCOC(=O)N1CCN(Cc2nc3cc(NC(=O)C(C)C)ccc3n2C(C)C)CC1,-100,–
Cc1cccc(OCC(=O)Nc2ccc3c(c2)N(C)C(=O)c2ccccc2S3)c1,-100,–
CCNS(=O)(=O)c1cc(-c2nnc(Nc3cccc(C(F)(F)F)c3)c3ccccc23)ccc1C,-100,–
CCCCn1c(=N)n(CCOc2ccccc2OC)c2ccccc21,–,7.36 µM (active)
